Measurements: PubChem BioAssay AID2016 (NMMLSC, 2009)
Screen size: about 330,000 compounds; about 1,700 (0.52%) were called active.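 The calls were made as follows: active = GFP response versus DMSO above a set limit, roughly screen mean plus 3 SD (cut at about 180% in these data); inconclusive = fewer than 70 cells counted for a yeast strain; inactive = the rest.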 Shown is part of a subset that was picked to be rich in actives.

Test: TOR pathway GLN3 branch reporter MEP2-GFP changes – S. cerevisiae, multiplex flow cytometry, MLPCN library, primary screen (AID 2016);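 also: median GFP fluorescence of the barcode-gated MEP2-GFP cells per well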
Conditions: S. cerevisiae MEP2-GFP strain, 3 h, at 10 µM, active compounds read high, 100% = DMSO control level

With `Cc1ccc(CCNC(=O)c2ccc3nc4ccccc4c(=O)n3c2)cc1` as the molecule, how does the GFP response vs DMSO read?
The GFP response vs DMSO was 112% (inactive).

With `O=C(CC1SC(=Nc2ccccc2F)N(CCN2CCOCC2)C1=O)Nc1ccc(F)cc1F` (configuration not stated) as the molecule, how does the GFP response vs DMSO read?
Its GFP response vs DMSO is 177% (active).

For `Oc1ccc(C2Nc3cccc4cccc(c34)N2)cc1`, which GFP response vs DMSO is on record?
Its GFP response vs DMSO is 184% (active).

Which GFP response vs DMSO does the source give for `COc1ccc(-n2nnnc2SCc2nc(N)nc(N3CCOCC3)n2)cc1` here?
Its GFP response vs DMSO is 283% [may fluoresce violet] (active).

For `CCOc1cc(N2CCOCC2)c(OCC)cc1NC(=O)c1ccc(C)s1`, which GFP response vs DMSO is on record?
Its GFP response vs DMSO is 94.6% (inactive).

With `O=C(O)c1ccc(S(=O)(=O)N2CCOCC2)o1` as the molecule, how does the GFP response vs DMSO read?
The GFP response vs DMSO was 264% [may fluoresce violet] (active).

For `CC(=O)OC(C(=O)NCCc1ccccc1)c1cccnc1` (configuration not stated), which GFP response vs DMSO is on record?
Its GFP response vs DMSO is 234% [may fluoresce violet] (active).

For `CCc1ccccc1NC(=O)CSc1nnc([C@@H](NC(=O)OC(C)(C)C)C(C)C)o1`, which GFP response vs DMSO is on record?
The GFP response vs DMSO was 88.8% (inactive).

With `O=C(c1ccccc1)N1CCN(c2ccc([N+](=O)[O-])c(NCc3ccco3)c2)CC1` as the molecule, how does the GFP response vs DMSO read?
The GFP response vs DMSO was 102% (inactive).

With `CCOC(=O)c1[nH]c(C)c(C(=O)OCC(=O)N2c3ccccc3CC2C)c1C` (configuration not stated) as the molecule, how does the GFP response vs DMSO read?
Its GFP response vs DMSO is 105% (inactive).

With `COc1ccc2sc(-c3ccc(N(C)C)cc3)c(-c3ccc4cc[nH]c4c3)c2c1` as the molecule, how does the GFP response vs DMSO read?
The GFP response vs DMSO was 105% (inactive).

Which GFP response vs DMSO does the source give for `Cc1ccc(Nc2nc(C)cc(C)c2C(N)=O)cc1` here?
Its GFP response vs DMSO is 209% [may fluoresce violet] (active).

For `CC12CCC(=O)N1C(C(=O)NCCN1C(=O)S/C(=C\c3ccccc3F)C1=O)CS2` (configuration not stated), which GFP response vs DMSO is on record?
The GFP response vs DMSO was 107% (inactive).

For `COC(=O)C[n+]1cccc2ccccc21`, which GFP response vs DMSO is on record?
The GFP response vs DMSO was 221% (active).

With `COc1ccccc1CN1CCCC(N2CCN(c3ccc(F)cc3)CC2)C1` (configuration not stated) as the molecule, how does the GFP response vs DMSO read?
Its GFP response vs DMSO is 485% [may fluoresce violet] (active).

Which GFP response vs DMSO does the source give for `CCSc1sc(CC)cc1C=O` here?
The GFP response vs DMSO was 210% [may fluoresce violet] (active).

Which GFP response vs DMSO does the source give for `COc1ccc(-c2sc3ccc(OC)cc3c2C#Cc2ccccn2)cc1` here?
The GFP response vs DMSO was 87.4% (inactive).

For `O=C(O)c1cccc2c1C(=O)N(C1CCCC1)C2`, which GFP response vs DMSO is on record?
The GFP response vs DMSO was 97.4% (inactive).

With `O=c1c2c(nc3cc(-c4cccc(Cl)c4)[nH]n13)CCCC2` as the molecule, how does the GFP response vs DMSO read?
Its GFP response vs DMSO is 98.5% (inactive).

Which GFP response vs DMSO does the source give for `COCCN(C(=O)CCC(=O)Nc1ccccn1)C(C(=O)NCCC(C)C)c1ccc(OC)cc1` (configuration not stated) here?
The GFP response vs DMSO was 107% (inactive).

For `O=C(CN1CCCC1)N1CCN(c2ccccc2)CC1`, which GFP response vs DMSO is on record?
The GFP response vs DMSO was 91.7% (inactive).

For `CC(C)(C)NC(=O)C(c1ccco1)N(Cc1ccc2c(c1)OCO2)C(=O)Cn1nnc2ccccc21` (configuration not stated), which GFP response vs DMSO is on record?
Its GFP response vs DMSO is 101% (inactive).

For `Cc1cc(=O)oc2c3c(cc(OCC(=O)NCCC(=O)N[C@@H](C)C(=O)O)c12)OC(C)(C)CC3`, which GFP response vs DMSO is on record?
Its GFP response vs DMSO is 92.9% (inactive).

For `O=C(CCN1C(=O)[C@@H]2Cc3ccccc3CN2C1=O)NCCc1ccccc1`, which GFP response vs DMSO is on record?
The GFP response vs DMSO was 106% (inactive).

With `O=C(NNS(=O)(=O)Cc1ccccc1)c1ccc([N+](=O)[O-])cc1` as the molecule, how does the GFP response vs DMSO read?
The GFP response vs DMSO was 796% [may fluoresce violet] (active).

Which GFP response vs DMSO does the source give for `Cc1ccc(Cl)c(OCC(=O)NN2CCN(C)CC2)c1` here?
The GFP response vs DMSO was 103% (inactive).

Which GFP response vs DMSO does the source give for `COc1ccc(CC(NC(C)=O)C(=O)NC2CCN(C(=O)c3ccc(OC)c(OC)c3)CC2)cc1OC` (configuration not stated) here?
Its GFP response vs DMSO is 95.1% (inactive).

With `O=[N+]([O-])c1ccc(N2CCN(S(=O)(=O)c3ccc4ccccc4c3)CC2)cc1NCc1ccco1` as the molecule, how does the GFP response vs DMSO read?
Its GFP response vs DMSO is 91.1% (inactive).

For `O=C(CN1CCCCCC1)Nc1c(Cl)cc(Cl)cc1Cl`, which GFP response vs DMSO is on record?
Its GFP response vs DMSO is 98.7% (inactive).

With `COc1cccc(N(C(=O)CNC(=O)c2ccco2)C(C(=O)NC2CCCCC2)c2cccnc2)c1` (configuration not stated) as the molecule, how does the GFP response vs DMSO read?
Its GFP response vs DMSO is 104% (inactive).

With `CCN1/C(=C/c2ccc3ccc(C)cc3[n+]2CC)Sc2ccccc21` as the molecule, how does the GFP response vs DMSO read?
Its GFP response vs DMSO is 351% [may fluoresce green] (active).

With `C/C(=N\NC(=O)c1cccnc1)c1ccc(-n2ccnc2)cc1` as the molecule, how does the GFP response vs DMSO read?
The GFP response vs DMSO was 89.5% (inactive).

With `CCC(C)(C)c1ccc(OCC(=O)N(C)C)c(C(C)(C)CC)c1` as the molecule, how does the GFP response vs DMSO read?
Its GFP response vs DMSO is 108% (inactive).

With `CC(C)(C)C1CCC(C(=O)NCC(c2cccs2)N2CCOCC2)CC1` (configuration not stated) as the molecule, how does the GFP response vs DMSO read?
Its GFP response vs DMSO is 99% (inactive).

For `Cc1c(-c2ccccc2)cn2c1-c1ccc(C)n1CC2`, which GFP response vs DMSO is on record?
The GFP response vs DMSO was 106% (inactive).

Which GFP response vs DMSO does the source give for `CCOC(=O)Cn1c(=O)oc2cc(S(=O)(=O)N(C)Cc3ccco3)ccc21` here?
Its GFP response vs DMSO is 91.7% (inactive).

Which GFP response vs DMSO does the source give for `Cc1ccc(SCCSc2ncccn2)cc1` here?
Its GFP response vs DMSO is 106% (inactive).

With `COc1ccc(OC)c(NC(=O)CSc2nc(-c3ccccc3)cc(=O)[nH]2)c1` as the molecule, how does the GFP response vs DMSO read?
Its GFP response vs DMSO is 107% (inactive).

Which GFP response vs DMSO does the source give for `Cc1cc(NC(=O)CCC(=O)N(CC(=O)NC2CCCC2)c2ccc(F)cc2)no1` here?
Its GFP response vs DMSO is 101% (inactive).

For `O=C(c1ccncc1)N1CCN(S(=O)(=O)c2cc(C(F)(F)F)cc(C(F)(F)F)c2)CC1`, which GFP response vs DMSO is on record?
The GFP response vs DMSO was 103% (inactive).

For `O=C(c1ccncc1)c1ccc([N+](=O)[O-])cc1`, which GFP response vs DMSO is on record?
Its GFP response vs DMSO is 90.2% (inactive).

Which GFP response vs DMSO does the source give for `COCC1CCN(C(=O)c2ccc3oc(Cc4ccccc4)nc3c2)C1` (configuration not stated) here?
The GFP response vs DMSO was 101% (inactive).

With `COc1ccccc1OCCCC(=O)Nc1ccc2c(c1)OCCO2` as the molecule, how does the GFP response vs DMSO read?
The GFP response vs DMSO was 92.3% (inactive).

With `COc1ccc(NC(=O)CSc2nncc(=O)n2N)cc1OC` as the molecule, how does the GFP response vs DMSO read?
The GFP response vs DMSO was 104% (inactive).

For `COc1ccc(C(=O)Nc2cccc(S(C)(=O)=O)c2)cc1`, which GFP response vs DMSO is on record?
The GFP response vs DMSO was 112% (inactive).

With `COc1ccc(/C=C/CN2CCN(Cc3ccc(C)cc3)C(CCO)C2)cc1` (configuration not stated) as the molecule, how does the GFP response vs DMSO read?
Its GFP response vs DMSO is 104% (inactive).

Which GFP response vs DMSO does the source give for `CCC(=O)Nc1ccc(C(=O)N2CCN(C(=O)c3ccco3)CC2)cc1` here?
The GFP response vs DMSO was 104% (inactive).

With `O=C(NCc1ccccc1Cl)C1CCN(S(=O)(=O)N2CCOCC2)CC1` as the molecule, how does the GFP response vs DMSO read?
Its GFP response vs DMSO is 93.8% (inactive).

With `O=C(COC(=O)c1ccc(O)cc1O)c1ccc2c(c1)OCCO2` as the molecule, how does the GFP response vs DMSO read?
Its GFP response vs DMSO is 110% (inactive).

For `CCOC(=O)C1CCN(C(=O)C2CCN(S(=O)(=O)CC)CC2)CC1`, which GFP response vs DMSO is on record?
The GFP response vs DMSO was 98.5% (inactive).

Which GFP response vs DMSO does the source give for `O=C(NCc1ccco1)C1CCCN(S(=O)(=O)c2cccc3nonc23)C1` (configuration not stated) here?
Its GFP response vs DMSO is 97.8% (inactive).

Which GFP response vs DMSO does the source give for `Cc1cc(C)c(OCCN2CC(C)OC(C)C2)c(Br)c1` (configuration not stated) here?
Its GFP response vs DMSO is 101% (inactive).

Which GFP response vs DMSO does the source give for `Cc1nnc(N(Cc2ccco2)C(=O)c2ccno2)s1` here?
Its GFP response vs DMSO is 99% (inactive).

Which GFP response vs DMSO does the source give for `CCN(Cc1cc2cc(C)ccc2[nH]c1=O)S(=O)(=O)c1ccccc1` here?
Its GFP response vs DMSO is 97.6% (inactive).

Which GFP response vs DMSO does the source give for `O=c1c(-c2ccccc2Cl)c[nH]n1-c1ccccc1` here?
Its GFP response vs DMSO is 99.8% (inactive).

With `Cc1c(C(=O)OCC(=O)N2CCCC2=O)oc2ccccc12` as the molecule, how does the GFP response vs DMSO read?
The GFP response vs DMSO was 108% (inactive).

Which GFP response vs DMSO does the source give for `Cc1cccn2c(=O)c3cc(C(=O)NCC4CCCO4)c(=N)n(Cc4ccc(F)cc4)c3nc12` (configuration not stated) here?
Its GFP response vs DMSO is 92.2% (inactive).
